Assay outcomes deposited in PubChem BioAssay by Broad Institute.
An excerpt weighted towards active compounds, which were near 2.4% of everything screened.
Wnt bcat act: activators of Wnt/beta-catenin signaling; activation, % at 9.35 µM; 1.2% of 300,000 active; Wnt/beta-catenin reporter cell assay, activator, plate reader; in the data active means activation above about 30%, passing the limit was not always enough
MITF act: MITF TRPM1 promoter activation in melanoma cells. SK-MEL-5 TRPM1-promoter luciferase, 24 h; % of positive control, neutral wells = 0. activation, % at 12.5 µM. 0.75% of 300,000 active;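 active means mean activation of at least 80% with every replicate also reaching 80%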
INS-1E GSIS act: primary screen for activators of insulin secretion dependent on glucose, INS-1E cells, GLuc reporter luminescence | INS-1E GLuc reporter insulin secretion, 2-3 h | activation, % at 16.6 µM | 0.61% of 370,000 active | AID 743287;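 active means lowest replicate activation of at least 40%, so every replicate reaches that level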
NSD2 HMT inh: NSD2 (human) methyltransferase inhibition. NSD2 peptide methylation, AlphaScreen, 120 min. inhibition, % at 12.5 µM. 0.54% of 310,000 active
Target sequence (O96028 whole entry, looked up): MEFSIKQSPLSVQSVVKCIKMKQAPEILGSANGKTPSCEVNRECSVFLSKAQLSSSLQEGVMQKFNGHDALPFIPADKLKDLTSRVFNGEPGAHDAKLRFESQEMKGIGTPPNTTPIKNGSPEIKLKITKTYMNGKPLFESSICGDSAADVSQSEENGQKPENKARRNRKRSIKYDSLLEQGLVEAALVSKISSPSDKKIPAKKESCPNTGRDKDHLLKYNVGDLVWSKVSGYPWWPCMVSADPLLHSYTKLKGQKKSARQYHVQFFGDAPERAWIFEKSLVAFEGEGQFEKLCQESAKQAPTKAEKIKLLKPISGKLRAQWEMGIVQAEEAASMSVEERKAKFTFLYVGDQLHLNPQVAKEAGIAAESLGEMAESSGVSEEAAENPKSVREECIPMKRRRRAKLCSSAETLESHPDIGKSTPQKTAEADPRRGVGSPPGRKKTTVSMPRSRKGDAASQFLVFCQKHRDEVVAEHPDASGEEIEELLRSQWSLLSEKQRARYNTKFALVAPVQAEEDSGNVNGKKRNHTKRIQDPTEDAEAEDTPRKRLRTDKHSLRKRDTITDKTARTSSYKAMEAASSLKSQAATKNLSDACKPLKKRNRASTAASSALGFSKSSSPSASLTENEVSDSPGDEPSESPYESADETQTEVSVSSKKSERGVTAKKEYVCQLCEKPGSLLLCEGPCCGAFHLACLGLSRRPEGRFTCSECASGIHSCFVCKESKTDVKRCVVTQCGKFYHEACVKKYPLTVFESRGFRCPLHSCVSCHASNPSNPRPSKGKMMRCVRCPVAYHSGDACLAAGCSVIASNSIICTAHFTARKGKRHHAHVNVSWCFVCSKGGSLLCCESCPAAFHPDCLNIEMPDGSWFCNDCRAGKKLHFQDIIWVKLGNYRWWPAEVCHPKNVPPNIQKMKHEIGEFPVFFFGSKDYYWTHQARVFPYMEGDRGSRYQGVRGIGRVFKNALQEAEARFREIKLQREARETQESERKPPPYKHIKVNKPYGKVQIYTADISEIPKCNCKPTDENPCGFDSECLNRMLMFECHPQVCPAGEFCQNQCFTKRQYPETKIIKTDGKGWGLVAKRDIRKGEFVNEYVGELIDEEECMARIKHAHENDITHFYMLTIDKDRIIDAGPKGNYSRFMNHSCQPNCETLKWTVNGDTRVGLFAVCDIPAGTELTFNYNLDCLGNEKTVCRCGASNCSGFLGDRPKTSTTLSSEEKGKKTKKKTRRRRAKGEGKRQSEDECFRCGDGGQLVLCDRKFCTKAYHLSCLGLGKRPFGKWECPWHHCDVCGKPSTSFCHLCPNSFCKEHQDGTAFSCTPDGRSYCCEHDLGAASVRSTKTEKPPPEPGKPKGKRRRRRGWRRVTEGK
Dyrk1A ADPGlo: inhibitors of rat Dyrk1A kinase; ADP-Glo luminescence, NFATc1 peptide; inhibition, % at 12.5 µM; 0.43% of 310,000 active; AID 504441
miR-122 sensor: inhibitors of miR-122 in Huh7 cells; Huh7 miR-122 Renilla luciferase sensor, 48 h; neutral wells = 0, positive control = 100; activation (reporter increase), % at 12.5 µM; 0.3% of 340,000 active; AID 602342;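 active means mean replicate activation score at least 90 and every replicate individually at or above 90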;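 further: higher luciferase means less miR-122 activity so hits act as miR-122 inhibitors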
Numbers stand for hits. Unless noted, no stated cut-off is given here; in the data, active means inhibition above about 50%; inactive means the rest.

CC(=O)c1ccc(NC(=O)CSc2nc3nn(-c4ccccc4)c(=O)c-3c3n2CCCCC3)cc1 was read as Wnt bcat act inactive, MITF act inactive, INS-1E GSIS act inactive, NSD2 HMT inh inactive and miR-122 sensor inactive.
Screening C[C@H](CO)N1C[C@H](C)[C@H](CN(C)C(=O)Nc2ccc(C(F)(F)F)cc2)Oc2c(NS(=O)(=O)c3ccc(Cl)cc3)cccc2C1=O returned INS-1E GSIS act inactive and miR-122 sensor inactive.
`C[C@H]1CN([C@@H](C)CO)C(=O)c2cc(NC(=O)Nc3ccccc3)ccc2O[C@@H]1CN(C)S(=O)(=O)c1ccc(F)cc1` gave INS-1E GSIS act inactive and miR-122 sensor inactive.
Screening COc1cc2ccccc2cc1C(=O)Nc1ccccc1Cl returned Wnt bcat act 45.1, MITF act inactive, INS-1E GSIS act inactive, NSD2 HMT inh inactive, Dyrk1A ADPGlo inactive and miR-122 sensor inactive.
Screening CCc1ccc(NC(=O)c2cc(CC(C)C)on2)cc1 returned Wnt bcat act 59, Dyrk1A ADPGlo inactive and miR-122 sensor inactive.
Clc1ccc(-n2nnc(-c3cccnc3Cl)n2)cn1 was read as Wnt bcat act 40.9, MITF act 126.1, INS-1E GSIS act inactive, Dyrk1A ADPGlo inactive and miR-122 sensor inactive.
For CN(C)CCOC(=O)COc1ccc(Cl)cc1 the results were Wnt bcat act inactive, MITF act inactive, Dyrk1A ADPGlo inactive and miR-122 sensor inactive.
`CCCCC12CN3CCN(CC(C3)/C1=N\NC(=O)c1ccccc1N)C2` gave Wnt bcat act 35, MITF act inactive, INS-1E GSIS act inactive, NSD2 HMT inh inactive, Dyrk1A ADPGlo inactive and miR-122 sensor inactive.
`COc1cccc(C(=O)COc2ccc(NC(=O)c3cccs3)cc2)c1` gave Wnt bcat act inactive, MITF act inactive, INS-1E GSIS act inactive, NSD2 HMT inh inactive, Dyrk1A ADPGlo inactive and miR-122 sensor inactive.
For CC(=O)N1CCN(C(=O)COC(=O)c2ccc(S(C)(=O)=O)cc2)CC1 the results were Wnt bcat act inactive, MITF act inactive, INS-1E GSIS act 66.8, NSD2 HMT inh inactive, Dyrk1A ADPGlo inactive and miR-122 sensor inactive.
`C[C@@H]1CN([C@H](C)CO)C(=O)c2cc(NC(=O)Nc3ccc(F)cc3)ccc2O[C@@H](C)CCCCO[C@@H]1CN(C)C(=O)C1CCCCC1` gave INS-1E GSIS act inactive and miR-122 sensor inactive.
For COc1ccc(C(=O)Nc2ccccc2C(=O)NCc2ccco2)cc1OC the results were Wnt bcat act 48, NSD2 HMT inh inactive, Dyrk1A ADPGlo inactive and miR-122 sensor inactive.
`CSc1ccccc1OCc1cc(C(=O)N(C)Cc2nonc2C)no1` gave Wnt bcat act inactive, MITF act 150.5, INS-1E GSIS act inactive, NSD2 HMT inh inactive, Dyrk1A ADPGlo inactive and miR-122 sensor inactive.
`CO[C@H]1CN(C)C(=O)c2ccc(NS(C)(=O)=O)cc2OC[C@H](C)N(Cc2cccnc2)C[C@H]1C` gave INS-1E GSIS act inactive and miR-122 sensor inactive.
`CC(=O)c1sc(NC(=O)c2ccc(F)c(F)c2)nc1C` gave MITF act inactive, INS-1E GSIS act inactive, NSD2 HMT inh inactive and Dyrk1A ADPGlo inactive.
C[C@@H]1CCCCO[C@H](CN(C)C)[C@H](C)CN([C@H](C)CO)C(=O)c2cc(NC(=O)Nc3ccc4c(c3)OCO4)ccc2O1 was read as INS-1E GSIS act inactive and miR-122 sensor inactive.
For COc1ccc2c3c([nH]c2c1)[C@H](CO)N(Cc1ccccc1F)CC31CN(S(C)(=O)=O)C1 the results were INS-1E GSIS act inactive.
Screening CC(=O)N1[C@@H]2c3ccc(-c4ccncc4)c(=O)n3C[C@@H]2[C@@H](CO)[C@@H]1C(=O)NCc1ccccc1Cl returned INS-1E GSIS act inactive and miR-122 sensor inactive.
Screening COc1ccc(S(=O)(=O)N(C)C[C@H]2OCCCC[C@@H](C)Oc3ccc(NS(C)(=O)=O)cc3C(=O)N([C@@H](C)CO)C[C@H]2C)cc1 returned INS-1E GSIS act inactive and miR-122 sensor inactive.
`COc1ccc(C2Nc3ccccc3C(=O)N2c2ccc(C)cc2)cc1Cn1cc([N+](=O)[O-])cn1` (stereo not drawn) gave Wnt bcat act inactive, MITF act 91, INS-1E GSIS act inactive, NSD2 HMT inh inactive, Dyrk1A ADPGlo inactive and miR-122 sensor inactive.
For C[C@H](CO)N1C[C@H](C)[C@@H](CN(C)CC2CCCCC2)OCCCC[C@H](C)Oc2ccc(NC(=O)c3ccccc3)cc2C1=O the results were INS-1E GSIS act inactive and miR-122 sensor inactive.
Screening Cc1ccc(NC(=O)CCCCCC2NC(=O)NC2C)cc1 (stereo not drawn) returned Wnt bcat act inactive, MITF act inactive, INS-1E GSIS act inactive, NSD2 HMT inh 136, Dyrk1A ADPGlo inactive and miR-122 sensor inactive.
For CSc1ccc(C(=O)/C=C/c2ccc(N)cc2)cc1 the results were Wnt bcat act 66.9, MITF act inactive, INS-1E GSIS act inactive, NSD2 HMT inh inactive, Dyrk1A ADPGlo inactive and miR-122 sensor inactive.
Screening C[C@H](CO)N1C[C@H](C)[C@H](CN(C)S(=O)(=O)c2ccc(Cl)cc2)Oc2ccc(NC(=O)CCCCCC(=O)Nc3ccccc3N)cc2CC1=O returned INS-1E GSIS act inactive and miR-122 sensor inactive.
For Cc1ccc(S(=O)(=O)N(C)C[C@H]2OCCCC[C@@H](C)Oc3ccc(NS(=O)(=O)c4ccccc4)cc3C(=O)N([C@H](C)CO)C[C@H]2C)cc1 the results were INS-1E GSIS act inactive and miR-122 sensor inactive.
CCc1nc(SCC(=O)O)c2c3c(sc2n1)COC(C)(C)C3 was read as Wnt bcat act inactive, MITF act inactive, INS-1E GSIS act inactive, NSD2 HMT inh inactive, Dyrk1A ADPGlo inactive and miR-122 sensor inactive.
`COc1cccc(-n2c(=O)n(Cc3ccccc3)c(=O)c3[nH]cnc32)c1C` gave Wnt bcat act inactive, INS-1E GSIS act 76.3, NSD2 HMT inh inactive, Dyrk1A ADPGlo inactive and miR-122 sensor inactive.
`COc1ccc(NS(=O)(=O)c2ccc(Cl)c(NC(=O)c3ccccc3F)c2)cc1` gave Wnt bcat act inactive, MITF act inactive, NSD2 HMT inh inactive and miR-122 sensor inactive.
Screening Cc1nc2ccccc2c(=O)n1CCCN1CCOCC1 returned Wnt bcat act inactive, MITF act inactive, INS-1E GSIS act 40.3, NSD2 HMT inh inactive and Dyrk1A ADPGlo inactive.
`CS(=O)(=O)N(CC(=O)N1CCCC1)Cc1ccc(Cl)cc1` gave MITF act inactive, INS-1E GSIS act inactive, NSD2 HMT inh inactive and Dyrk1A ADPGlo inactive.
For Cc1cc(C)cc(NC(=O)C2CCN(c3nccs3)CC2)c1 the results were MITF act inactive, INS-1E GSIS act inactive, NSD2 HMT inh inactive, Dyrk1A ADPGlo inactive and miR-122 sensor 128.
Cc1scc(C(=O)N/N=C/c2ccc(Cl)s2)c1C was read as Wnt bcat act 58, MITF act inactive, INS-1E GSIS act inactive, NSD2 HMT inh inactive, Dyrk1A ADPGlo inactive and miR-122 sensor inactive.
c1ccc(-c2ccc3ccccc3n2)cc1 was read as Wnt bcat act 46.5, INS-1E GSIS act inactive, Dyrk1A ADPGlo inactive and miR-122 sensor inactive.
`Cn1cc(Br)c(C(=O)N/N=C/c2cc3c(cc2Cl)OCO3)n1` gave Wnt bcat act inactive, MITF act 89, INS-1E GSIS act inactive, NSD2 HMT inh inactive and Dyrk1A ADPGlo inactive.
Cc1nc2c(nc1C)C(=O)c1ccccc1C2=O was read as Wnt bcat act inactive, INS-1E GSIS act inactive, NSD2 HMT inh inactive, Dyrk1A ADPGlo inactive and miR-122 sensor inactive.
`Cc1c(C(=O)N2CCCCC2)oc2ccc(Br)cc12` gave Wnt bcat act inactive, MITF act inactive, INS-1E GSIS act inactive, NSD2 HMT inh inactive, Dyrk1A ADPGlo inactive and miR-122 sensor inactive.
